C diff HTS = C. difficile growth inhibition; hit rate 0.25% among 86,000; growth activity, negative = inhibition, % at 16 µg/mL (by protocol); AID 1259249; Clostridium difficile clinical isolate growth, OD600, 24 h; hits give low values;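 active means mean growth activity at or below -80% and every replicate also at or below -80%; inconclusive means mean at or below -80% but some replicate above -80%; inactive means mean growth activity above -80%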;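 further: 0% = DMSO wells and -100% = levofloxacin 16 µg/mL wells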
T cruzi growth-1 = inhibitors of T. cruzi proliferation; T. cruzi beta-gal in NIH3T3, GalScreen luminescence, 90 h; AID 624255; hit rate 5.9% among 77,000; inhibition, % at 8.34 µM;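 active means mean inhibition above about 93%, with at least 55% of replicates each passing it, limit read from the data, passing the limit was not always enough; inconclusive means only one of those two conditions holds; inactive means neither condition holds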
Pf Dd2 growth = blocks growth of Plasmodium falciparum Dd2 parasites | P. falciparum Dd2 growth, SYBR Green, 72 h; hits give low values | activity change, % at 10 µM | hit rate 2.3% among 94,000 | AID 1159554; in the data active means activity change below about -80%; inconclusive means no clear call, values can overlap the other calls
T cruzi growth-2 = inhibitors of T. cruzi proliferation; shares compounds with T cruzi growth-1; T. cruzi beta-gal in NIH3T3, GalScreen luminescence, 90 h; hit rate 72% among 5,600; inhibition, % at 8.35 µM;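 active means mean replicate inhibition above about 95% and at least 55% of replicates individually reaching it, limit read from the data; inconclusive means only one of the two criteria is met; inactive means neither criterion is met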
T cruzi growth-3 = blocks T. cruzi growth in NIH3T3 host cells | shares compounds with T cruzi growth-1 | T. cruzi beta-gal in NIH3T3, GalScreen luminescence, 90 h | inhibition, % at 2.09 µM | hit rate 21% among 5,600;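 active means mean inhibition above about 95%, with at least 55% of replicates also reaching it, limit read from the data; inconclusive means meets just one of the two conditions; inactive means meets neither condition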;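 further: plate controls were neutral control median for no effect and positive control median for full effect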
3T3 cytotox = kills mouse NIH/3T3 fibroblasts. NIH/3T3 viability, CellTiter-Glo ATP luminescence, 90 h. shares compounds with T cruzi growth-1. AID 651742. hit rate 14% among 5,600. cytotoxicity (signal decrease), % at 8.35 µM;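 active means mean signal decrease across replicates above about 35% based on untreated-well scatter, with enough replicates individually passing, limit read from the data; inconclusive means no rule stated though some were filed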;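 further: 0% = median of neutral control wells and 100% = median of positive control wells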
NIH3T3 tox 2 = kills mouse NIH/3T3 fibroblasts; shares compounds with T cruzi growth-1; NIH/3T3 viability, CellTiter-Glo ATP luminescence, 90 h; inhibition, % at 24.9 µM; hit rate 56% among 5,600;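 active means mean loss of cell viability signal at or above a set limit, and enough replicates individually reaching it; inconclusive means meets only the mean limit or only the replicate share; inactive means meets neither condition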;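 further: 0% = median of neutral control wells and 100% = median of positive control wells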
* = called active by the depositor; u = inconclusive; x = no result shown; + = active, no number. Only some compounds are listed: those with a hit (about 6.8% of all), similar ones and a draw of the others.

SMILES	C diff HTS	T cruzi growth-1	Pf Dd2 growth	T cruzi growth-2	T cruzi growth-3	3T3 cytotox	NIH3T3 tox 2
CO[C@@H](CN(C)C(=O)Nc1ccc(Cl)cc1)[C@@H](C)CN(Cc1ccccc1Cl)[C@H](C)CO	x	111*	-46	106*	64	28	31*
C[C@@H]1CN([C@H](C)CO)C(=O)c2cc(NS(=O)(=O)c3cccs3)ccc2O[C@H]1CN(C)Cc1ccc(-c2ccccc2)cc1	-7	19	1	x	x	x	x
C[C@@H]1CCCCO[C@H](CN(C)Cc2ccc(Cl)c(Cl)c2)[C@H](C)CN([C@@H](C)CO)C(=O)c2cc(NC(=O)Nc3ccc(C(F)(F)F)cc3)ccc2O1	16	60	u	x	x	x	x
COc1ccccc1NC(=O)N(C)C[C@@H]1Oc2ncc(C#CCN(C)C)cc2C(=O)N([C@@H](C)CO)C[C@H]1C	-4	30	3	x	x	x	x
C[C@H](CO)N1C[C@H](C)[C@H](CN(C)Cc2ccc(C(=O)Nc3ccccc3N)cc2)Oc2ccc(NC(=O)C3CC3)cc2CC1=O	-6	78	-33	x	x	x	x
CCCC#Cc1ccc([C@@H]2[C@@H](CO)N3CCCCN(C(=O)c4ccc5c(c4)OCO5)C[C@@H]23)cc1	0	122*	-9	107*	76	38*	102*
C[C@H]1CN([C@@H](C)CO)C(=O)c2cc(NC(=O)C3CCCCC3)ccc2O[C@@H]1CN(C)Cc1ccc(Cl)c(Cl)c1	6	99	10	x	x	x	x
CO[C@H]1CN(C)C(=O)c2ccc(NS(C)(=O)=O)cc2OC[C@@H](C)NC[C@H]1C	-1	-18	7	x	x	x	x
CCCC#Cc1ccc2c(c1)[C@@H]1[C@@H](CCN1C(=O)C1CCCCC1)[C@@H](CO)N2	-7	x	-67	x	x	x	x
C[C@H](CO)N1C[C@H](C)[C@@H](CN(C)Cc2ccc(C(F)(F)F)cc2)Oc2ccc(NS(=O)(=O)c3ccccc3)cc2C1=O	-6	85	-1	x	x	x	x
CO[C@@H]1CN(C)C(=O)c2ccc(NC(=O)c3ccccc3)cc2OC[C@@H](C)N(CC2CC2)C[C@@H]1C	x	-48	2	x	x	x	x
C[C@H]1CN([C@@H](C)CO)C(=O)Cc2cc(NC(=O)Nc3ccccc3)ccc2O[C@H]1CN(C)Cc1ccc(C(=O)Nc2ccccc2N)cc1	7	x	-76	x	x	x	x
C[C@H](CO)N1C[C@H](C)[C@@H](CN(C)Cc2ccc(Oc3ccccc3)cc2)Oc2ccc(NC(=O)Cc3ccccc3)cc2C1=O	x	u	-1	78	83	7	89*
CCCC#Cc1cnc2c(c1)C(=O)N([C@H](C)CO)C[C@H](C)[C@@H](CN(C)CCC)O2	0	67	-47	x	x	x	x
O=C(CN1CCOCC1)N1CCCCN2[C@H](C1)[C@H](c1ccc(C#Cc3ccccc3)cc1)[C@@H]2CO	-5	78	9	x	x	x	x
COc1ccc(-c2ccc([C@H]3[C@@H](CO)N4CCCCN(CC5CCOCC5)C[C@@H]34)cc2)cc1	-2	99*	0	u	27	u	78*
C[C@H]1CCCCO[C@H](CN(C)Cc2ccc3c(c2)OCO3)[C@@H](C)CN([C@@H](C)CO)C(=O)c2cc(NC(=O)Nc3cccc4ccccc34)ccc2O1	22	64	-76	x	x	x	x
Cc1noc(C)c1S(=O)(=O)N(C)C[C@H]1OCCCC[C@@H](C)Oc2ccc(NS(=O)(=O)c3ccc(Cl)cc3)cc2C(=O)N([C@@H](C)CO)C[C@@H]1C	-4	100*	-77	107*	91	33	19
Cc1ccccc1S(=O)(=O)N1CCCCN2[C@@H](CO)[C@@H](c3ccc(C#CCN(C)C)cc3)[C@@H]2C1	2	99*	-53	107*	89	u	103*
C[C@@H]1CN([C@H](C)CO)C(=O)c2cc(NC(=O)Nc3ccccc3)ccc2O[C@@H](C)CCCCO[C@H]1CN(C)C	3	18	-19	x	x	x	x
O=C(C[C@@H]1C=C[C@@H](NC(=O)C2CC2)[C@H](CO)O1)Nc1nccs1	x	88	0	x	x	x	x
C[C@@H]1CN([C@@H](C)CO)C(=O)c2cc(NS(C)(=O)=O)ccc2O[C@H]1CN(C)S(C)(=O)=O	x	-41	32	x	x	x	x
COc1ccc(CN(C)C[C@@H]2OCCCC[C@@H](C)Oc3ccc(NC(=O)Nc4ccc(F)cc4)cc3C(=O)N([C@@H](C)CO)C[C@H]2C)cc1	6	20	-63	x	x	x	x
C[C@@H]1CN([C@@H](C)CO)S(=O)(=O)c2ccc(/C=C/c3ccccc3)cc2O[C@H]1CN(C)C(=O)c1ccc2c(c1)OCO2	5	118*	-87*	105*	85	42*	59*
C[C@@H]1CCCCO[C@@H](CN(C)CC2CCCCC2)[C@H](C)CN([C@H](C)CO)C(=O)c2cc(NC(=O)c3ccccc3)ccc2O1	5	117*	-70	112*	u	20	105*
SMILES	C diff HTS	T cruzi growth-1	Pf Dd2 growth	T cruzi growth-2	T cruzi growth-3	3T3 cytotox	NIH3T3 tox 2
CO[C@H]1CN(C)C(=O)c2ccc(NC(=O)C3CCC3)cc2OC[C@H](C)N(C)C[C@@H]1C	3	x	31	x	x	x	x
COc1ccc(S(=O)(=O)Nc2ccc3c(c2)C(=O)N([C@H](C)CO)C[C@@H](C)[C@@H](CN(C)Cc2ccc4c(c2)OCO4)OCCCC[C@@H](C)O3)cc1	-1	91	-68	x	x	x	x
COc1ccccc1-c1ccc2c(c1)O[C@H](CN(C)S(=O)(=O)c1ccccc1)[C@@H](C)CN([C@H](C)CO)S2(=O)=O	5	86	-65	x	x	x	x
CO[C@@H](CN(C)S(=O)(=O)c1ccc(Cl)cc1)[C@@H](C)CN(Cc1ccccc1Cl)[C@H](C)CO	x	u	-52	101*	-13	13	99*
CN(C)C(=O)c1cccc(-c2ccc([C@H]3[C@@H](CO)N4CCCCN(C(=O)C5CCCC5)C[C@@H]34)cc2)c1	-4	102*	-5	103*	98*	-23	-26
O=C(c1ccccn1)N1C[C@@H]2[C@H](c3ccccc31)[C@H](CO)N2C(=O)c1ccccn1	-1	4	-1	x	x	x	x
CCN1[C@@H]2c3ccc(C4=CCCCC4)c(=O)n3C[C@H]1[C@H](CO)[C@H]2C(=O)NCc1ccccn1	0	26	3	x	x	x	x
CNC[C@@H]1OCCCC[C@@H](C)Oc2ccc(NC(=O)NC(C)C)cc2C(=O)N([C@@H](C)CO)C[C@H]1C	-2	18	-26	x	x	x	x
CN(C)C(=O)[C@@H]1[C@@H](CO)[C@@H]2Cn3c(ccc(-c4ccccc4)c3=O)[C@H]1N2C(=O)C1CCC1	-3	+	x	55	-19	-14	7
O=C(CN1CCOCC1)N1CCCCN2[C@H](C1)[C@@H](c1ccc(C#Cc3ccccc3)cc1)[C@@H]2CO	-10	112*	-30	107*	83	23	101*
COCC(=O)N1CC2(C1)CN(C(=O)c1ccccn1)[C@H](CO)c1c2c2ccc(OC)cc2n1C	x	x	26	x	x	x	x
CCCC#Cc1ccc([C@@H]2[C@@H](C#N)N(C(=O)C3CC3)[C@@H]2CO)cc1	-9	77	25	x	x	x	x
CO[C@H]1CN(C)C(=O)c2cc(NS(C)(=O)=O)ccc2OC[C@@H](C)N(CCC(F)(F)F)C[C@H]1C	x	14	27	x	x	x	x
C[C@H]1CCCCO[C@@H](CN(C)C(=O)c2ccccc2)[C@@H](C)CN([C@@H](C)CO)C(=O)c2cc(NS(C)(=O)=O)ccc2O1	-3	60	37	x	x	x	x

Source: PubChem (Broad Institute)
